What was measured:
Assay in all cases: DAPPL (digital affinity profiling via proximity ligation, sequencing); 10 mM Tris-HCl pH 7.5, 50 mM NaCl, 1 mM DTT, 4% glycerol, room temperature, 30 min; GST-TFs on glutathione beads, 16-mer random dsDNA library, 0.1% formaldehyde crosslink after washing; high values mean tight binding
FEV = target: T1, FEV (Homo sapiens, UniProt Q99581 1-238); conditions: protein: recombinant; tags: N-terminal GST; dsDNA, one strand shown
T1 sequence: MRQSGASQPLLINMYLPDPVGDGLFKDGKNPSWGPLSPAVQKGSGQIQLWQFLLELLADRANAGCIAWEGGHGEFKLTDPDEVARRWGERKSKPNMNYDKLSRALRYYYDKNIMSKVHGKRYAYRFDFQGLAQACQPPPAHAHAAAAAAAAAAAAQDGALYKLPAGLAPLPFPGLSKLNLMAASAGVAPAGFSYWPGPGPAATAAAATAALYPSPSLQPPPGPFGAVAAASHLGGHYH
How it was run: (§1)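 Human transcription factors were made in yeast as GST fusions, captured on glutathione beads and barcoded with DNA. With a tag-only sample included, the pool was incubated with 200 nmole of a random double-stranded 16-mer DNA library in Tris/NaCl/DTT/glycerol buffer at room temperature for 30 min, then crosslinked with 0.1% formaldehyde after washing, ligated by proximity, amplified and sequenced. For binding signal, each hexamer's read frequency for a factor is divided by its frequency for the tag-only sample.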

ETV5 = ETV5 (Homo sapiens, UniProt P41161 1-510); conditions: protein: recombinant; tags: N-terminal GST; dsDNA, one strand shown
How it was run: as §1

HSF1 = HSF1 (Homo sapiens, UniProt Q00613 1-529); conditions: protein: recombinant; tags: N-terminal GST; chain copies: 3; dsDNA, one strand shown
How it was run: as §1

SPIC = target: T2, SPIC (Homo sapiens, UniProt Q8N5J4 1-248); conditions: protein: recombinant; tags: N-terminal GST; dsDNA, one strand shown
T2 sequence: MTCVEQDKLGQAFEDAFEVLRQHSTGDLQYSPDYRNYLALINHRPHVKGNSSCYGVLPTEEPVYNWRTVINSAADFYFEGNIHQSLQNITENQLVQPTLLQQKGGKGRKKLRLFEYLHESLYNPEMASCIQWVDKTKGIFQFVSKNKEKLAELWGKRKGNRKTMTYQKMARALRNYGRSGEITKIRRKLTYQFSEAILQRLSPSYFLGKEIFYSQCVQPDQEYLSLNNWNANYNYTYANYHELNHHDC
How it was run: as §1

ELF4 = ELF4 (Homo sapiens, UniProt Q99607 1-663); conditions: protein: recombinant; tags: N-terminal GST; dsDNA, one strand shown
How it was run: as §1

ELK4 = target: T3, ELK4 (Homo sapiens, UniProt P28324-2 1-405); conditions: protein: recombinant; tags: N-terminal GST; dsDNA, one strand shown
T3 sequence: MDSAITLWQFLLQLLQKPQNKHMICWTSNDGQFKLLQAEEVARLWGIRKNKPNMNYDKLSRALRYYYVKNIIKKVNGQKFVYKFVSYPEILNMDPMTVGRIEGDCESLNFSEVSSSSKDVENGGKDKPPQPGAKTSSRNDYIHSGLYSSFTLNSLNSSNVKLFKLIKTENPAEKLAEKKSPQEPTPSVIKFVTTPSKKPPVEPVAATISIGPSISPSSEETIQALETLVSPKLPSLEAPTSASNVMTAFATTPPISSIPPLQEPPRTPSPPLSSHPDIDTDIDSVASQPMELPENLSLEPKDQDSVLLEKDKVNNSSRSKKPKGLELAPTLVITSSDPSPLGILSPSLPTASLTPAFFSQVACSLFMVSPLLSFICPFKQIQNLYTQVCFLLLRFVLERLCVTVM
How it was run: as §1

ETV2 = target: T4, ETV2 (Homo sapiens, UniProt O00321 1-342); conditions: protein: recombinant; tags: N-terminal GST; dsDNA, one strand shown
T4 sequence: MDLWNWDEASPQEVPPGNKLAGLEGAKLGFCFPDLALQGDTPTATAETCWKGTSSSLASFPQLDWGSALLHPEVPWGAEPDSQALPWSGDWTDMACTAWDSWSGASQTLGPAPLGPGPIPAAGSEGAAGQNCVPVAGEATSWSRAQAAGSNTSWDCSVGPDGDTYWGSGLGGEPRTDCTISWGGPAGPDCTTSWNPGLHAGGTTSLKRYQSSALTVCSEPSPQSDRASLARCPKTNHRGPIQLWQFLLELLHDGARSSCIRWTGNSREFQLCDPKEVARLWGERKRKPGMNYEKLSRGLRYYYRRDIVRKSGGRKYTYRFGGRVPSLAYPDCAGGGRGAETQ
How it was run: as §1

ELF3 = target: T5, ELF3 (Homo sapiens, UniProt P78545 1-371); conditions: protein: recombinant; tags: N-terminal GST; dsDNA, one strand shown
T5 sequence: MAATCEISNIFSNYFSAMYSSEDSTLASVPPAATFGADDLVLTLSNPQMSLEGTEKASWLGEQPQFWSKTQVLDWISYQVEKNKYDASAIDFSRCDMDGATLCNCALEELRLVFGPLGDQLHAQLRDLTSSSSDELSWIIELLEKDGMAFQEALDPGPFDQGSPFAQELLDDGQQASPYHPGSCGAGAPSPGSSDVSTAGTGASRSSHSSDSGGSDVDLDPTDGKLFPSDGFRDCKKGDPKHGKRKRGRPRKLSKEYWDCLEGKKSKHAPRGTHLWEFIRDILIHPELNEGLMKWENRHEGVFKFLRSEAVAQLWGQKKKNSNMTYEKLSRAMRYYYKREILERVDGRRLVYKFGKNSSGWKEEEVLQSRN
How it was run: as §1

CRX = CRX (Homo sapiens, UniProt O43186 1-299); conditions: protein: recombinant; tags: N-terminal GST; dsDNA, one strand shown
How it was run: as §1

ETV1 = ETV1 (Homo sapiens, UniProt P50549 1-477); conditions: protein: recombinant; tags: N-terminal GST; dsDNA, one strand shown
How it was run: as §1

ERF = target: T6, ERF (Homo sapiens, UniProt P50548 1-548); conditions: protein: recombinant; tags: N-terminal GST; dsDNA, one strand shown
T6 sequence: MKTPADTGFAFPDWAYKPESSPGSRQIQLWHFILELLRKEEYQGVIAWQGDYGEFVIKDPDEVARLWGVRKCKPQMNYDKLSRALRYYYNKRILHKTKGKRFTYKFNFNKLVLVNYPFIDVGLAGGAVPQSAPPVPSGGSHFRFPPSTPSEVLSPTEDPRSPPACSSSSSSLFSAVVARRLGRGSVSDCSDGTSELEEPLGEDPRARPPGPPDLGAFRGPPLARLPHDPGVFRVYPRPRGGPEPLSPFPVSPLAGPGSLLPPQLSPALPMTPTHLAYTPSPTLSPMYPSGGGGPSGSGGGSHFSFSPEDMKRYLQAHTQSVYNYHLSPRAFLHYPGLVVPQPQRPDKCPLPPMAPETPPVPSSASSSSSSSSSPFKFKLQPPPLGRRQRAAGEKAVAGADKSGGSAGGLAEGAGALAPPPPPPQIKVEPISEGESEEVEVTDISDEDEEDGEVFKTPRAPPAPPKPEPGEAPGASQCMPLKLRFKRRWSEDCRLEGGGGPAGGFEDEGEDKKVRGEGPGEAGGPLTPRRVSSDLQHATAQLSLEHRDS
How it was run: as §1

ETV3L = target: T7, ETV3L (Homo sapiens, UniProt Q6ZN32 1-361); conditions: protein: recombinant; tags: N-terminal GST; dsDNA, one strand shown
T7 sequence: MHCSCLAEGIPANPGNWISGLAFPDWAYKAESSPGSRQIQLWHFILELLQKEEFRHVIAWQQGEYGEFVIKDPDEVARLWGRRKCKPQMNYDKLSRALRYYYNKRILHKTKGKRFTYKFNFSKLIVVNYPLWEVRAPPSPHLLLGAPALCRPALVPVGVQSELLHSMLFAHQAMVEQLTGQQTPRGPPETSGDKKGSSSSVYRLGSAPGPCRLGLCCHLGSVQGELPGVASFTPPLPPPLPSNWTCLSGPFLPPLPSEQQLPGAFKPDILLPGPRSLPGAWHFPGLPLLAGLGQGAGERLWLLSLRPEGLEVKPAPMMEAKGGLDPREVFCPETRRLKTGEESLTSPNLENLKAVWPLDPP
How it was run: as §1

ETS2 = target: T8, ETS2 (Homo sapiens, UniProt P15036 1-469); conditions: protein: recombinant; tags: N-terminal GST; dsDNA, one strand shown
T8 sequence: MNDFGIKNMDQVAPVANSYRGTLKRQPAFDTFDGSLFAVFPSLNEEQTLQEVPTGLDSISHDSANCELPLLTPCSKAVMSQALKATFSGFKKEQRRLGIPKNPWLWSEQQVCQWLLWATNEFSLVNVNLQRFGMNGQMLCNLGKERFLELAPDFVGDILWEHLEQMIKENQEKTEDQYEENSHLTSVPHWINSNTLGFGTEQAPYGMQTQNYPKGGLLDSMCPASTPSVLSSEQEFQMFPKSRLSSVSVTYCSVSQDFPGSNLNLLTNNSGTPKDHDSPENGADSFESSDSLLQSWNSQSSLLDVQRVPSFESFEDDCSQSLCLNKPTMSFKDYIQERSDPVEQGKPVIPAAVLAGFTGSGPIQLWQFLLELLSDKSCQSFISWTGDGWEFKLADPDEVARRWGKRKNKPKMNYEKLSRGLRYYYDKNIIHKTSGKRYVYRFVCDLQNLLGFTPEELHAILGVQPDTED
How it was run: as §1

SPDEF = target: T9, SPDEF (Homo sapiens, UniProt O95238 1-335); conditions: protein: recombinant; tags: N-terminal GST; dsDNA, one strand shown
T9 sequence: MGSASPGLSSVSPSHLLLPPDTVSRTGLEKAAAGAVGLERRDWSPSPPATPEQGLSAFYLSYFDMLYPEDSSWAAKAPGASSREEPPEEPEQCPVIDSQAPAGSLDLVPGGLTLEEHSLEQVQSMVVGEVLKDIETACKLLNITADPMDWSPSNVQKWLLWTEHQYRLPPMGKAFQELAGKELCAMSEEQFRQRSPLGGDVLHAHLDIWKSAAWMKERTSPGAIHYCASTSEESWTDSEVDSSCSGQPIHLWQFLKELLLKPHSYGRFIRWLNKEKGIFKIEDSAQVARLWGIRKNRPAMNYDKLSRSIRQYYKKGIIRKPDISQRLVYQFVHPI
How it was run: as §1

ETV7 = target: T10, ETV7 (Homo sapiens, UniProt Q9Y603 1-341); conditions: protein: recombinant; tags: N-terminal GST; dsDNA, one strand shown
T10 sequence: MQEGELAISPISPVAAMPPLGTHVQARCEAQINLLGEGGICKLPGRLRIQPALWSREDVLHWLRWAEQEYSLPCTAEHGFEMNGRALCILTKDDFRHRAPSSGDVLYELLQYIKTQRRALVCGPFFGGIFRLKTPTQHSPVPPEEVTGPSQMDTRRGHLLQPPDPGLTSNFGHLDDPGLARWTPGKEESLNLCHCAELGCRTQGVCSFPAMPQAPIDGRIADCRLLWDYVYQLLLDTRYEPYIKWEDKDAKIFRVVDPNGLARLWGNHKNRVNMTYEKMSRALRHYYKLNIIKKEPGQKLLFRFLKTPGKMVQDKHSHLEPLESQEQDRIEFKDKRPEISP
How it was run: as §1

ELF5 = target: T11, ELF5 (Homo sapiens, UniProt Q9UKW6-2 1-255); conditions: protein: recombinant; tags: N-terminal GST; dsDNA, one strand shown
T11 sequence: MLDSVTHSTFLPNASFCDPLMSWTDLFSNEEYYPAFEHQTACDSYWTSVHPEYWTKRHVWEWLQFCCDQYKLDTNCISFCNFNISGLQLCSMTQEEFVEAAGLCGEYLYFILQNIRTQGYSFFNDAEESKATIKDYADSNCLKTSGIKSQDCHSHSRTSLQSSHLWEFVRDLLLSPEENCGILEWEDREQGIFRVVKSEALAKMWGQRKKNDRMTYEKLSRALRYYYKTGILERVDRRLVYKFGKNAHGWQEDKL
How it was run: as §1

ETV3 = target: T12, ETV3 (Homo sapiens, UniProt P41162-2 1-143); conditions: protein: recombinant; tags: N-terminal GST; dsDNA, one strand shown
T12 sequence: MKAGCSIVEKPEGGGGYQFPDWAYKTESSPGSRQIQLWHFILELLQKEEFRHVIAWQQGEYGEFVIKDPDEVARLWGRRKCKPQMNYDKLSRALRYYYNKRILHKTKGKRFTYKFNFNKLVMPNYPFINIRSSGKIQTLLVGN
How it was run: as §1

ETV6 = ETV6 (Homo sapiens, UniProt P41212 1-452); conditions: protein: recombinant; tags: N-terminal GST; dsDNA, one strand shown
How it was run: as §1

ETV1, sequence (P50549 whole entry): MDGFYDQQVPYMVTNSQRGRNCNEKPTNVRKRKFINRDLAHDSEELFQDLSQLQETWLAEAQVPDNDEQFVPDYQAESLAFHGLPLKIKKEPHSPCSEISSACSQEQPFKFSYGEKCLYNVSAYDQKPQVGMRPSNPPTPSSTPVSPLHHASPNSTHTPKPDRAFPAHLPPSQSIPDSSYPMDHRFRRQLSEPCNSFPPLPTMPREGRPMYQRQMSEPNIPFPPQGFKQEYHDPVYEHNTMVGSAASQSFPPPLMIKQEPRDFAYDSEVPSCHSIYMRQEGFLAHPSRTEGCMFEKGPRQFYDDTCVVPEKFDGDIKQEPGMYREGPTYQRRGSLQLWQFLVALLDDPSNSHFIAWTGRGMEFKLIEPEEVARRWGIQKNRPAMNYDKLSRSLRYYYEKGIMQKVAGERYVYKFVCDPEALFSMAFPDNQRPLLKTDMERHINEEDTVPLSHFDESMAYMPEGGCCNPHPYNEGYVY
ETV5, sequence (P41161 whole entry): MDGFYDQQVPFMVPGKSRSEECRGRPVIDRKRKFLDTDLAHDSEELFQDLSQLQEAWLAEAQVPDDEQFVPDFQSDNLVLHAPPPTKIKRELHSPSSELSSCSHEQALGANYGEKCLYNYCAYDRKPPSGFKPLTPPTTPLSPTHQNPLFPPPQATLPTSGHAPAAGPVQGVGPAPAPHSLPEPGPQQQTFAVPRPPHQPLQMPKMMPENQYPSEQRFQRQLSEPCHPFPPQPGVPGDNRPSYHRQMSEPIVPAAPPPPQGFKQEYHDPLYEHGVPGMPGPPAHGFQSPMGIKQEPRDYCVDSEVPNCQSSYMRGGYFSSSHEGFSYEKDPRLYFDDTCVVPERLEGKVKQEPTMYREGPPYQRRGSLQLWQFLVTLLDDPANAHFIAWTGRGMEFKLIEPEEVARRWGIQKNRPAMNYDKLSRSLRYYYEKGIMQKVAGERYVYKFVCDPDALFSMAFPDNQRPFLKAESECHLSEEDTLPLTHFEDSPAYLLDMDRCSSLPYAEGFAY
HSF1, sequence (Q00613 whole entry): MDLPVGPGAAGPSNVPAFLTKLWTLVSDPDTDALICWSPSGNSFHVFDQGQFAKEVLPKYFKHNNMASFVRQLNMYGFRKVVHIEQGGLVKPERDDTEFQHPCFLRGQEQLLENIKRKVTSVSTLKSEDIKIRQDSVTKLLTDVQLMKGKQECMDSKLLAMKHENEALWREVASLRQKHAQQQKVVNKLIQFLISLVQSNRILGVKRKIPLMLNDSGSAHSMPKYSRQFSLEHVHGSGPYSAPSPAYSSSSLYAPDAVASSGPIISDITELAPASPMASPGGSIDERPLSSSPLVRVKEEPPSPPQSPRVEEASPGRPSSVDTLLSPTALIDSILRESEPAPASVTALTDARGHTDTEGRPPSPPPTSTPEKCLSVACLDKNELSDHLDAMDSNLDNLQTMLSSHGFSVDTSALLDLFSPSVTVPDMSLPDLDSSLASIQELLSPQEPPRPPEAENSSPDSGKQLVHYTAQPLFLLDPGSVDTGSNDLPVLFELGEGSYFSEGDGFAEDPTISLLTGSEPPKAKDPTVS
ELF4, sequence (Q99607 whole entry): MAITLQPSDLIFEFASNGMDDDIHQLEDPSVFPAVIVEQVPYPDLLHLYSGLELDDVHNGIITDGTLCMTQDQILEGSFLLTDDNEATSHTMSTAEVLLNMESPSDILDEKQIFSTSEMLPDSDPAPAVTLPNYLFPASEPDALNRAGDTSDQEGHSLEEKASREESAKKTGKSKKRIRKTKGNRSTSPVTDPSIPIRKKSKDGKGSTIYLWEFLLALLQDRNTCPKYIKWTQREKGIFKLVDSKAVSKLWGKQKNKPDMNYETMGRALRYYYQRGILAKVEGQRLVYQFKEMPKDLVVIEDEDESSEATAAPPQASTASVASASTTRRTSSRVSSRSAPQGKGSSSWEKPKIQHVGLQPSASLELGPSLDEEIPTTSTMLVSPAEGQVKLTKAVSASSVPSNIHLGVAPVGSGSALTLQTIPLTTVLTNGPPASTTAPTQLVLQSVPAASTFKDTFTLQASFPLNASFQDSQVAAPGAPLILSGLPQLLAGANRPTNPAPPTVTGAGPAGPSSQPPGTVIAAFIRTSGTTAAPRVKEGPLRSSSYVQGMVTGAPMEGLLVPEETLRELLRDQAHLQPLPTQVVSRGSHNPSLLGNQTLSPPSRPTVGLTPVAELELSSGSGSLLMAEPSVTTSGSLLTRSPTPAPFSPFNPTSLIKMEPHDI
ETV6, sequence (P41212 whole entry): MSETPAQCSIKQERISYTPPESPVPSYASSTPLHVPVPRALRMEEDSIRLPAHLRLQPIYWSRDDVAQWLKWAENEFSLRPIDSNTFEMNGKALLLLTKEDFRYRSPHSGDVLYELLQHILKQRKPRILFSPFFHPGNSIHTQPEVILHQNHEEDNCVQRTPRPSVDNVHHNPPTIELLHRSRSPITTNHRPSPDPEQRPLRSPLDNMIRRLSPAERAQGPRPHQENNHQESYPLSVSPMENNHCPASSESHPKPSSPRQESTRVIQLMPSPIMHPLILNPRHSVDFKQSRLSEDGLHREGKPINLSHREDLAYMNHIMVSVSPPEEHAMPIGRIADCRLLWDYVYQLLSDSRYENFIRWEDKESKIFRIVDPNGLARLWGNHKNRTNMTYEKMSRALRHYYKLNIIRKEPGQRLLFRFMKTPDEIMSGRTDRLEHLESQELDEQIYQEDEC
CRX, sequence (O43186 whole entry): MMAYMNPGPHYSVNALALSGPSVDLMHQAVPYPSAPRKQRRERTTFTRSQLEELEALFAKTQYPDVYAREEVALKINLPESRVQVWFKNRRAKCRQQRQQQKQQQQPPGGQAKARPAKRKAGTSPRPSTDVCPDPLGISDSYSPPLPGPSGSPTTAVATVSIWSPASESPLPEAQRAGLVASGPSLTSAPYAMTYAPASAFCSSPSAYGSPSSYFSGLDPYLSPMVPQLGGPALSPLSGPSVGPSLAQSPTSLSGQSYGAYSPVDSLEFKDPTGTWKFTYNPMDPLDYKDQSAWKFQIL

TATAAA
binding signal (FEV): 1.16 fold enrichment (6-mer frequency, TF over GST control) | binding signal (ETV5): 1.18 fold enrichment (6-mer frequency, TF over GST control) | binding signal (HSF1): 1.47 fold enrichment (6-mer frequency, TF over GST control) | binding signal (SPIC): 1.26 fold enrichment (6-mer frequency, TF over GST control) | binding signal (ELF4): 1.23 fold enrichment (6-mer frequency, TF over GST control) | binding signal (ELK4): 1.32 fold enrichment (6-mer frequency, TF over GST control) | binding signal (ETV2): 1.2 fold enrichment (6-mer frequency, TF over GST control) | binding signal (ELF3): 1.33 fold enrichment (6-mer frequency, TF over GST control) | binding signal (CRX): 1.85 fold enrichment (6-mer frequency, TF over GST control) | binding signal (ETV1): 1.16 fold enrichment (6-mer frequency, TF over GST control) | binding signal (ERF): 1.25 fold enrichment (6-mer frequency, TF over GST control) | binding signal (ETV3L): 1.15 fold enrichment (6-mer frequency, TF over GST control) | binding signal (ETS2): 1.27 fold enrichment (6-mer frequency, TF over GST control) | binding signal (SPDEF): 1.21 fold enrichment (6-mer frequency, TF over GST control) | binding signal (ETV7): 1.12 fold enrichment (6-mer frequency, TF over GST control) | binding signal (ELF5): 1.24 fold enrichment (6-mer frequency, TF over GST control) | binding signal (ETV3): 1.24 fold enrichment (6-mer frequency, TF over GST control) | binding signal (ETV6): 1.21 fold enrichment (6-mer frequency, TF over GST control)

— article PMC7862700, “An all-to-all approach to the identification of sequence-specific readers for epigenetic DNA modifications on cytosine”
